Test results published in PubChem BioAssay AID493231 (Broad Institute, 2011).
Results with a measured potency or affinity are listed apart.

The molecules below were run against Acyl-homoserine lactone acylase PvdQ (Pseudomonas aeruginosa (strain ATCC 15692 / DSM 22644 / CIP 104116 / JCM 14847 / LMG 12228 / 1C / PRS 101 / PAO1)) (UniProt Q9I194) (assay: P. aeruginosa PvdQ acylase inhibitors, dose response, biochemical, fluorescence, plate reader and imaging, cherry-picks (AID 493231;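 also: 0% = neutral control wells and -100% = reference inhibitor wells; more negative values mean stronger inhibition of the acylase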)). Details: purified PvdQ acylase, fluorogenic substrate; series mostly up to 10 µM; activity change, negative = inhibition: at the top concentration; call rule not given here.
Chain of Acyl-homoserine lactone acylase PvdQ (Pseudomonas aeruginosa (strain ATCC 15692 / DSM 22644 / CIP 104116 / JCM 14847 / LMG 12228 / 1C / PRS 101 / PAO1)) (Q9I194 whole entry, looked up): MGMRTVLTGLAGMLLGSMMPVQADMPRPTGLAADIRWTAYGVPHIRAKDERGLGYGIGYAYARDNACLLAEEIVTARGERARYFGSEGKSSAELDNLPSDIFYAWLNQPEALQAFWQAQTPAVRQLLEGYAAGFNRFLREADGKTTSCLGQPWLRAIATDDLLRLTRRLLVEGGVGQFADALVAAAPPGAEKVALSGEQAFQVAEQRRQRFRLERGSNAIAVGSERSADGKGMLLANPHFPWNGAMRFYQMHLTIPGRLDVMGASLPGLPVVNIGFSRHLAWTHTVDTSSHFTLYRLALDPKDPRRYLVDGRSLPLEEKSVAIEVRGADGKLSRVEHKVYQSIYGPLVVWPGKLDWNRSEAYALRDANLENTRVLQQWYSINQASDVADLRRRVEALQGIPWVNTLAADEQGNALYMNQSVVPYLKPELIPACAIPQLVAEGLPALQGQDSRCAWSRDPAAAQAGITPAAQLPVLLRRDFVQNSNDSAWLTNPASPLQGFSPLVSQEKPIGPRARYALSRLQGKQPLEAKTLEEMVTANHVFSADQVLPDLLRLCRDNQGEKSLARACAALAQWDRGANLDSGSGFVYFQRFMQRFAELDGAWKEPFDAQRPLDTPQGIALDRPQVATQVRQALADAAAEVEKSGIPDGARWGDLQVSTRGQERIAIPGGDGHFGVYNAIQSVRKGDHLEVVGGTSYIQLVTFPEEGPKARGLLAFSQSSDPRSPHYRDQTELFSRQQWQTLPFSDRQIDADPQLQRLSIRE

Activity change, negative = inhibition, inactive:
Cc1ccc(C(=O)/C=C/Nc2cccc([N+](=O)[O-])c2)o1 -5.79 unspecified
CN1C=CC=C/C1=C1\SC(=S)N(Cc2ccccc2)C1=O 8.81 unspecified
COc1ccc(CCNC(=O)/C(C#N)=C/c2ccc(OCC(=O)NCC3CCCO3)cc2)cc1OC (stereo not given) 10.4 unspecified
O=C(CSc1n[nH]c(=O)n1Cc1ccco1)c1ccc2c(c1)OCCO2 12.8 unspecified
O=C(NCCCn1ccnc1)c1nn2c(C(F)(F)F)cc(-c3ccccc3)nc2c1Cl 4.84 unspecified
O=C(N/N=C/c1cccnc1)C1CC1(c1ccccc1)c1ccccc1 (stereo not given) 13.5 unspecified
Cc1cc(C(=O)Nc2ccc(F)c(Cl)c2)on1 -12.7 unspecified
O=C(O)c1ccc(N=Nc2c(O)ccc3ncccc23)cc1 0.421 unspecified
Cc1ccc(Nc2nc(-c3sc(C)nc3C)cs2)cc1 17.1 unspecified
Cc1nc(N2CCNCC2)c2c3c(sc2n1)CCCC3 -1.68 unspecified
CC(=O)Nc1nc(-c2ccc(Cl)cc2)ns1 4.38 unspecified
CCOC(=O)CSc1nnc(-c2ccc(S(=O)(=O)N3CCC(C)CC3)cc2)o1 8.29 unspecified
COc1cccc(CN(C)CC(=O)NNC(=O)c2ccc(Cl)cc2)c1 -2.77 unspecified
Cc1ccc2nc(-c3ccc(O)cc3)oc2c1 4.15 unspecified
NS(=O)(=O)c1ccc(N2CCOCC2)c(C(=O)NCc2cccs2)c1 -10.9 unspecified
CCn1c(SCC(=O)N/N=C/c2ccc(C)o2)nnc1-c1ccc(C(C)(C)C)cc1 8.31 unspecified
CN1CCN(C(=O)c2cccn(Cc3ccc(C(F)(F)F)cc3)c2=O)CC1 8 unspecified
CCOC(=O)c1ccc(N2CCN(c3ccccc3F)CC2)c(NC(=O)Nc2cccc(OC)c2)c1 -5.01 unspecified
O=C1CCC(=O)N1CCSC(=S)N1CCSCC1 -0.632 unspecified
Cc1ccc(S(=O)(=O)N(CC(=O)N2CCC(C)CC2)c2ccccc2)cc1 2.52 unspecified
Cc1ccc(-c2nc3ccsc3c(=O)o2)cc1 -7.99 unspecified
CS(=O)(=O)N1CCN(C(=O)Nc2ccccc2)CC1 -6.79 unspecified
Cc1nc2ccc(S(=O)(=O)Nc3ccc(-c4nc5cccnc5s4)cc3)cc2s1 22.2 unspecified
O=C(Cc1cccc(NC(=O)C2CCN(C(=O)C3CCCCC3)CC2)c1)Nc1cccc(C(=O)N2CCCCC2)c1 -5.7 unspecified
COc1ccc(Cl)c(NCCC(=O)O)c1 -0.6 unspecified
CCOC(=O)Nc1ccc2nc(N3CCCCCC3)sc2c1 16.3 unspecified
O=C(NCCc1ccc2c(c1)OCCO2)c1ccccc1F -6.28 unspecified
COc1ccc(OC)c(C(=O)c2oc3ccccc3c2NC(C)=O)c1 -10.5 unspecified
NC(=O)c1cc(Sc2ccccc2)nc2ccccc12 9.91 unspecified
CCCSC1=C(C#N)C(c2ccc(OC)cc2)C2=C(CC(C)(C)CC2=O)N1 (stereo not given) -5.15 unspecified
CC(=O)c1c(C)[nH]c(C(=O)COC(=O)c2cccs2)c1C -0.196 unspecified
CC(=O)N/C(=N/c1nc(C)cc(C)n1)Nc1ccc(C)cc1C -9.63 unspecified
Cc1ccc2[nH]c(=O)c3cc(C(=O)NC(C)C)sc3c2c1 -10 unspecified
NC(=O)c1oc2ccccc2c1NC(=O)Cc1ccccc1 9.46 unspecified
COc1ccc(CN2CCCC(C(=O)c3cccc(OC(C)C)c3)C2)cc1Cn1cccn1 (stereo not given) 5.43 unspecified
